# Screening data as filed in PubChem BioAssay.
# ATXN2 expr inh – reduces ATXN2 reporter expression in HEK-293 cells | HEK-293 ATXN2-luciferase reporter, luminescence, 24 h | Potency, µM (series often up to 57 µM), for inactives: at the top dose activity change, negative = inhibition, hits mostly inhibitors | 0.72% of 360,000 active; also: % is scaled to controls: 0 for no effect and ±100 for the full control effect; nearly all actives have a fitted effect of over 55% in size
#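 ATXN2-luciferase reporter cells (luciferase flanked by upstream and downstream ATXN2 gene portions) were treated 24 h at 37 °C with compounds at up to 57 uM. SteadyGlo luminescence gave expression; GF-AFC fluorescence gave viability.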
# S2 tox – reduces viability in counter-screen for ATXN expression inhibitors. S2 cells (HEK-293 line with an ATXN2-luciferase reporter) viability, CellTiter-Fluor protease fluorescence, 24 h. 0.49% of 400,000 active. Potency, µM (highest dose often 56.7 µM), usual class: cytotoxic; also: nearly all actives have a fitted effect of over 40% in size
# GLP-1R inv ag – acts as inverse agonist at human GLP-1 receptor. P43220. HEK293 GLP-1R CRE-luciferase, luminescence, 24 h; GLP-1R form is constitutively active. Potency, µM (titrated, usually from 38.3 µM), for the others: top-dose activity change, negative = inhibition, most hits filed as inhibitors. 1.6% of 410,000 active; also: % is scaled to controls: 0 for no effect and ±100 for the full control effect; nearly all actives have a fitted effect of over 55% in size
# Target sequence (P43220 whole entry, looked up): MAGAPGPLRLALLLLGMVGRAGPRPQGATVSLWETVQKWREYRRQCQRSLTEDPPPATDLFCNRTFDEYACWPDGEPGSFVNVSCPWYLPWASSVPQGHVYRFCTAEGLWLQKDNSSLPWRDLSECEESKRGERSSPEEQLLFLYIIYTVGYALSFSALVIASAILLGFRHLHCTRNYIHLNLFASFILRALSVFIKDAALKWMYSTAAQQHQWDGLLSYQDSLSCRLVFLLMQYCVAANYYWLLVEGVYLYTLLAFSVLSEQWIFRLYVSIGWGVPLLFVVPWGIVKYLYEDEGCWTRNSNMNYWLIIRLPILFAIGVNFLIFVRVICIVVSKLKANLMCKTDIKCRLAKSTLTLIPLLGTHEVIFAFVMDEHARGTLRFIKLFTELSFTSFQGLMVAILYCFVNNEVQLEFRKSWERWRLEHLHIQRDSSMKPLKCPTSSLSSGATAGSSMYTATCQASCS
#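 Inverse agonists were sought by their lowering of basal cAMP reporter luciferase output in HEK293 cells stably carrying constitutively active human GLP-1R, after 24 h compound treatment.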
# GLP1R ag – activates the human GLP-1 receptor; HEK293 GLP-1R CRE-luciferase, luminescence, 4-6 h; cells express a hypersensitive GLP-1R form; Potency, µM (top dose mostly 45.6 µM), for inactives: at the top dose activation, actives largely listed as activators; 0.007% of 380,000 active; AID 624172; also: % of control where 0% means no effect
# HepG2 viability – HepG2 cytotoxicity, counter-screen for TGF-b inhibitors; HepG2 CAGA-GFP viability, ATP luminescence, 18 h; Potency, µM (highest dose often 46.1 µM), for inactives: at the top dose activity change, negative = cytotoxicity, hits mostly cytotoxic; 0.76% of 410,000 active
#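 HepG2 CAGA-GFP cells (1000/well, DMEM with 1% FBS) received compound, then TGF-beta at 500 pg/mL final, and were incubated 18 hours at 37 degrees C. Viability was read by CellTiter-Glo luminescence. Media-only wells were set as complete cell-killing and DMSO as no toxicity.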
# TGFb inhibitor – inhibitors of TGF-b signaling | 1.2% of 410,000 active | HepG2 CAGA-GFP TGF-b/SMAD3 reporter, GFP fluorescence, 18 h; TGF-beta stimulated, 500 pg/mL final | AID 588855 | Potency, µM (titrated, usually from 46.1 µM), inactives show at the highest dose activity, negative = inhibition, most hits filed as inhibitors; also: % is scaled to controls: 0 for no effect and ±100 for the full control effect; nearly all actives have a fitted effect of over 65% in size
#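 HEPG2 CAGA-GFP reporter cells (1000/well, DMEM with 1% FBS) received compounds, then recombinant TGF-beta at 500 pg/mL final for 18 hours at 37 degrees C. Per-cell GFP summed per well was normalised to unstimulated and stimulated DMSO controls before curve fitting.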
# * = called active by the depositor; i = inactive; ? = inconclusive; nt = no result shown. Sampled rows, rich in hits. Any-hit rate of the full collection: about 3.7%. Calls follow the shape of the dose curve; as a rule, active = well fitted curve in the direction sought with a large enough effect; inconclusive = small, poorly fitted or top-dose-only effect, or another doubt; inactive = no such curve, though single readings can be large; an effect the other way counts as inactive or inconclusive. Potency is read from the fitted curve at half-maximal effect.
SMILES,ATXN2 expr inh,S2 tox,GLP-1R inv ag,GLP1R ag,HepG2 viability,TGFb inhibitor
COc1ccccc1N1CCN(C(=O)COc2cccc(C)c2C)CC1,0.2%,i,7.08µM*,13.6%,-19.0%,-16.9%
O=C(c1ccccc1)c1ccc(OCCCN2CCCC2)cc1,13.9%,i,?,14.0%,15.8µM*,2.1%
O=C(CN(Cc1ccco1)C(=O)c1cc(=O)[nH]c2ccccc12)Nc1ccccc1Br,-1.6%,i,-7.3%,-2.4%,1.1%,-2.5%
COc1ccc(NC(=O)CSCC(=O)N(C)Cc2ccc(Cl)c(Cl)c2)cc1,-19.6%,?,10µM*,20.8%,-25.0%,?
COc1cc([N+](=O)[O-])cc(/C=N/NC(=O)C(C)Nc2cccc3ccccc23)c1O (stereo not given),20µM*,?,?,-15.5%,-44.7%,?
O=C(C[n+]1cccc2cccc(O)c21)c1ccc2ccccc2c1,nt,nt,nt,nt,-4.5%,5.9%
O=C(Cn1c(=O)n(Cc2ccco2)c(=O)c2ccccc21)Nc1cccc(Cl)c1,?,?,?,9.4%,-84.2%,10µM*
COc1ccc(NC(=O)C2CCN(S(=O)(=O)c3ccc4c(c3)NC(=O)C(C)S4)CC2)cc1 (stereo not given),-31.6%,i,?,1.0%,-10.7%,?
CCN(CC)C(=O)C1=C(C)N(Cc2ccc(F)cc2)C(=O)C(CC(=O)NC(c2ccccc2)c2ccccc2)C1 (stereo not given),-31.3%,?,11.2µM*,4.5%,-7.2%,11.3%
COCCNc1nc(NCCOc2ccccc2)c2sc(-c3ccccc3)cc2n1,?,nt,?,-2.0%,-69.4%,?
CO/N=C(/C(=O)N[C@@H]1C(=O)N2C(C(=O)O)=C(CSc3cnns3)CS[C@H]12)c1csc(N)n1,nt,nt,nt,-4.4%,nt,nt
CC(C)(OCc1nn(Cc2ccccc2)c2ccccc12)C(=O)O,-1.6%,nt,nt,nt,nt,nt
COc1ccc(-c2ncc(CN3CCC(CO)(Cc4cccc(OC)c4)CC3)cn2)cc1,-16.7%,i,?,6.3%,-23.3%,-18.1%
COc1ccccc1NS(=O)(=O)c1cc(NC(=O)c2ccc(NC(C)=O)cc2)ccc1N1CCOCC1,6.8%,?,8.5%,-2.3%,7.6%,?
COc1ccc(C2c3[nH]c4ccccc4c3CCN2C(=O)CCC2CCCC2)cc1 (stereo not given),nt,nt,?,nt,-21.2%,?
Cc1ccc(/C=C2\CCC3=C2OC(N)=C(C#N)C3c2ccc(C)cc2)cc1 (stereo not given),-7.9%,nt,?,-6.9%,-14.4%,67.7%
CCN(CC)CCNc1ccc(CO)c2oc3cc(Cl)ccc3c(=O)c12,nt,?,4.47µM*,-3.3%,-43.0%,-11.7%
C=C1C(=O)O[C@H]2C[C@H]1[C@@H](OC(C)=O)C/C(C)=C/CC/C(C)=C\CC[C@]2(C)O,5.62µM*,7.94µM*,7.08µM*,-8.3%,-102.5%,3.16µM*
CC(C)Nc1nc(NCCOc2ccccc2Cl)c2sc(-c3ccccc3)cc2n1,?,?,?,-7.6%,14.1µM*,?
CC(C)c1nc(N(C)S(C)(=O)=O)nc(-c2ccc(F)cc2)c1/C=C/C(O)CC(O)CC(=O)O (stereo not given),nt,nt,nt,15.4%,nt,nt
CC1CCCN(C(=O)COc2ccc(-c3ccccc3)cc2)C1 (stereo not given),6.7%,i,11.2µM*,18.8%,-19.1%,-2.9%
CCOC(=O)c1ccc2c(c1)N(Cc1ccc(F)cc1Cl)C(=O)c1ccccc1S2(=O)=O,14.2%,i,-8.3%,nt,2.0%,1.5%
O=C(CNc1cccc(S(=O)(=O)N2CCCC2)c1)Nc1ccc(C(F)(F)F)cc1,-25.7%,i,10µM*,-3.5%,-25.7%,0.0%
Cc1ccc(OCc2nc3ccccc3n2Cc2ccccc2Cl)cc1,-17.9%,i,12.6µM*,-4.8%,-46.6%,?
